An excerpt weighted towards active compounds, which were near 6.9% of everything screened.
FXIIa mix inh: human factor XIIa inhibitors, primary screen, biochemical, pooled compound mixtures, fluorogenic substrate | Coagulation factor XII (Homo sapiens), P00748 | AID 684, 2007 | 62,000 compounds, 0.2% hits | inhibition, % at 5 µM | purified FXIIa
M1 ag: M1 muscarinic receptor agonists, primary screen, CHO-M1 cells, Fluo-4 calcium, agonist mode | Fluo-4 calcium fluorescence; active compounds read high | B-score at 10 µM | 64,000 compounds, 3% hits | AID 626, 2007;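 active = fluorescence rise, raw or as B-score row- and column-corrected plate score, outside the 99.7% band of its plate's samples, either direction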
FXIa inh mix: FXIa protease inhibitors in compound pools, primary screen, biochemical, 10-compound mixtures; inhibition, % at 5 µM; 62,000 compounds, 0.19% hits; purified FXIa, fluorogenic substrate, pooled mixtures; Coagulation factor XI (Homo sapiens), P03951;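 note: each value is inhibition by a whole ten-compound pool holding the compound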
Her2 expr inh: inhibitors of Her2 protein expression, primary screen, SKBR-3 cells, AlphaScreen, 66K library | Receptor tyrosine-protein kinase erbB-2 (Homo sapiens), P04626 | HER2 level % of control, % at 10 µM | 65,000 compounds, 0.69% hits | AID 645, 2007 | SKBR-3 HER2 protein level, 18-24 h; active compounds read low;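 active = HER2 level under 5% of the carrier-only control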;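 note: lower value means stronger loss of Her2 protein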
JNK3 inh: JNK3 kinase activity inhibitors, primary screen, biochemical, human, purified enzyme; HTS; inhibition, % at 8 µM; Mitogen-activated protein kinase 10 (Homo sapiens), P53779; 60,000 compounds, 0.61% hits; AID 746, 2007; in the data active = inhibition above about 17%
Target sequence (P53779 whole entry, looked up): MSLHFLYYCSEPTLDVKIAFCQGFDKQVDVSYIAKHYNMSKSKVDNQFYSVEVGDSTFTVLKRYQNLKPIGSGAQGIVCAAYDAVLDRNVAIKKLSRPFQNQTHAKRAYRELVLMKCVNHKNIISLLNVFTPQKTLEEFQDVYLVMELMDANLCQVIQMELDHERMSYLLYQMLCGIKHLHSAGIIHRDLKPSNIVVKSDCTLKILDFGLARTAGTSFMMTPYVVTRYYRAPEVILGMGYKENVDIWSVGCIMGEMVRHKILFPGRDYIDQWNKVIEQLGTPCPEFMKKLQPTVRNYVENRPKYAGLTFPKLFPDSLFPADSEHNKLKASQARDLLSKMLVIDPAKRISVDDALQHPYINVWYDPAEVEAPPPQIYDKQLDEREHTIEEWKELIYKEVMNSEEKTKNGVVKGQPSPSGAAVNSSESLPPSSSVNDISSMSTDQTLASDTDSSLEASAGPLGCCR
M1 antag: antagonists of rat M1 muscarinic receptor; Muscarinic acetylcholine receptor M1 (Rattus norvegicus), P08482; CHO-M1 cells, Fluo-4 calcium, ACh EC80 antagonist mode; active compounds read low; B-score at 10 µM; 64,000 compounds, 3.4% hits; AID 628, 2007;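 active = calcium fluorescence response, raw or row-and-column corrected B-score, differing from the plate sample mean either way at a set confidence level, mostly lower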
M1 antag confirm: rat M1 muscarinic receptor antagonists, confirmation, CHO cells, Fluo-4 calcium, duplicate | calcium response (max-min fluorescence) at 10 µM | 1,700 compounds, 43% hits | ACh EC80 antagonism; active compounds read low | shares compounds with M1 antag;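 active = calcium response below the same-plate mean of wells given acetylcholine alone at its 80%-effect dose, minus 3 SD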
mGluR4 antag: human mGluR4 response to M1 antagonist hits, M1 allosteric modulator project, cell-based, antagonist mode, secondary assay 1 | shares compounds with M1 antag | CHO-mGluR4 calcium flux, Fluo-4 fluorescence, glutamate EC80; active compounds read low | fluorescence response (max-min) at 10 µM | 1,700 compounds, 0.9% hits | AID 678, 2007;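 active = fluorescence response below the plate's average for near-maximal glutamate wells, less 3 SD of those wells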;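 note: raw unnormalized fluorescence span taken in the window right after glutamate addition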
Hits are given with their value; n = inactive; x = no result shown. Cut-off read from the data, not from the text of the source, unless noted: active = inhibition above about 20% (passing the limit was not always enough); inactive = the rest.

SMILES	FXIIa mix inh	M1 ag	FXIa inh mix	Her2 expr inh	JNK3 inh	M1 antag	M1 antag confirm	mGluR4 antag
CCOC(=O)NC(Nc1nnc(SCC)s1)(C(F)(F)F)C(F)(F)F	n	n	n	n	n	n	x	x
COC(=O)Nc1ccc2c(c1)N(C(=O)CCN1CCN3CCCC3C1)c1ccccc1S2 (stereo not given)	n	n	n	n	n	n	x	x
CCCCN1C(=O)c2ccc(C(=O)Nc3c(N)n(CCCC)c(=O)n(C)c3=O)cc2C1=O	n	n	n	n	x	n	x	x
CCS(=O)(=O)c1nc2ccccc2n1CC(=O)N1CCOCC1	n	n	n	n	n	-2.7	n	n
CC1CCCN(c2nc3c(c(=O)[nH]c(=O)n3C)n2CCCc2ccccc2)C1 (stereo not given)	n	n	n	n	x	n	x	x
COc1cc(NC(=O)c2cccs2)cc(OC)c1	n	n	n	n	n	-3.4	n	n
COC(=O)c1ccc(OCC(O)CN2CCC(C)CC2)cc1 (stereo not given)	n	n	n	n	n	-3.52	n	n
C=CCn1c(SCc2nc(N)nc(N3CCCCC3)n2)nnc1-c1ccco1	n	n	n	n	n	n	x	x
CCN1CCCC1CNCc1ccc(Cl)cc1Cl (stereo not given)	n	n	n	n	n	-3.1	529	n
COC(=O)c1sc2ccccc2c1NC(=O)c1cccs1	n	n	n	n	n	-1.4	642	n
Cc1ccc(N2C(=O)CSC23C(=O)Nc2ccccc23)cc1 (stereo not given)	n	n	n	n	n	-3.2	n	n
Cc1cc(NC(=O)C2COc3ccccc3O2)no1 (stereo not given)	n	n	n	n	n	n	x	x
Cc1cccc(OCC(=O)Nc2ccc3c(c2)OCCO3)c1	n	n	n	n	n	-5	n	n
CC1Oc2ccccc2N(CC(=O)NCCc2ccccc2)C1=O (stereo not given)	n	n	n	n	n	n	x	x
CCC(=O)Nc1cccc(NC(=O)c2ccc3c(c2)OCCO3)c1	n	n	n	n	n	-2.6	n	n
C=CCOC(=O)COc1ccc2c(C)c(C)c(=O)oc2c1	n	n	n	n	n	-2.6	n	n
CCOC(=O)C1CCN(S(=O)(=O)c2cccc(-c3cn4ccccc4n3)c2)CC1	n	n	n	n	n	-3.1	n	n
CCOc1ccc(C(=O)CCN2CCCCCC2)cc1	n	n	n	n	n	-2.5	n	n
CC(C)(C)c1cc(C(=O)NCc2ccccc2)ccn1	n	n	n	x	n	-4.24	n	n
OCCN1CCN(c2nc(-c3ccccc3)c3cc(Cl)ccc3n2)CC1	n	n	n	n	n	n	x	x
Cn1c(NCc2ccco2)nc2c1c(=O)n(Cc1ccc(Cl)c(Cl)c1)c(=O)n2C	x	n	x	n	n	n	x	x
COC(=O)c1ccc(NC(=O)CCN2CCCCC2)cc1	n	n	n	n	n	-1.3	553	n
Cc1ccc(S(=O)(=O)CCc2nc3ccccc3n2CCC#N)cc1	n	n	n	n	x	n	x	x
CC1CCCCN1CCn1cnc2c([nH]c3ccccc32)c1=O (stereo not given)	n	n	n	n	n	-6.9	355	n
CN(CCO)C(=O)c1cccc2c1-c1ccccc1C2=O	n	n	n	n	n	n	x	x
SMILES	FXIIa mix inh	M1 ag	FXIa inh mix	Her2 expr inh	JNK3 inh	M1 antag	M1 antag confirm	mGluR4 antag
CCN1CCN(c2ncc(C(=O)Nc3c(F)cc(F)cc3Br)c3ccccc23)CC1	n	n	n	n	n	-10	201	n
CN(C(=O)CSc1nc2ccccc2n1CCc1ccccc1)C1CCS(=O)(=O)C1 (stereo not given)	n	n	n	n	n	-10	n	n
O=S(=O)(c1ccc(OCC(O)CN2CCC(Cc3ccccc3)CC2)cc1)N1CCOCC1 (stereo not given)	n	n	n	n	n	-1	n	n
CCOC(=O)CCc1c(C)c2ccc(OCC(=O)OC(C)C)cc2oc1=O	n	n	n	n	n	-2.4	n	n
O=C(O)c1cccc(S(=O)(=O)Nc2ccc3c(c2)OCO3)c1	n	n	n	n	n	n	x	x
Cc1cc(C)n(CCc2nc3c4ccccc4n(CC(=O)Nc4ccc(Cl)cc4F)c(=O)n3n2)n1	n	n	n	n	n	n	x	x
COc1cccc(OCC(O)CN2CCC(Cc3ccccc3)CC2)c1 (stereo not given)	n	n	n	n	n	-2.2	347	n
COCCOC(=O)C1=C(C)NC2=C(C(=O)CC(C)(C)C2)C1c1cc2c(cc1Br)OCO2 (stereo not given)	n	n	n	n	n	n	x	x
COCCn1c(SCC(=O)N2CCCc3ccccc32)nc2ccccc2c1=O	n	n	n	n	n	-1.91	n	n
CC(C)CC(=O)N1CCN(S(C)(=O)=O)CC1	n	n	n	n	n	-3.6	n	n
O=C(Cc1ccc(Br)cc1)c1ccc(O)cc1O	n	n	n	n	n	n	x	x
CCOC(=O)c1cccc(NC(=O)CSc2nnc(-c3cccnc3)n2CC)c1	n	n	n	n	n	n	x	x
O=C(OCn1nnc2ccccc2c1=O)c1cccnc1	n	n	n	n	n	n	x	x
CCSc1nnc(NC(=O)CSc2nnc(-c3c[nH]c4ccccc34)n2C)s1	n	n	n	n	n	n	x	x
COC(=O)c1c(NC(=O)CN2CCN(c3ccccc3OC)CC2)c2c(C)cccc2n1C	n	n	n	n	n	n	x	x
COCCn1c(SCC(=O)NCc2ccc3c(c2)OCO3)nnc1-c1c[nH]c2ccccc12	n	n	n	n	n	n	x	x
COc1ccc(NC(=O)C2CCCCN2CC(=O)OCc2ccccc2)cc1OC (stereo not given)	n	n	n	n	n	-2.7	n	n
O=C(c1ccc(S(=O)(=O)N2CCCCCC2)cc1)N1CCN(c2ccccn2)CC1	n	n	n	n	n	-2.15	507	n
CCOC(=O)c1ccc(-c2c(C(=O)OCC)oc3cc(O)c(CC)cc3c2=O)o1	n	n	n	n	n	n	x	x

From PubChem BioAssay
